As usually defined, the AC50 is the concentration at which the activity in the assay is half-maximal.

Inconclusive results are not listed. The source holds several records for some structures; these can differ, active in one and inactive in another. The source made the active and inactive calls. How the source made its calls: active means hit-call score of the fitted dose curve at least 0.9, where 1 is the maximum; inconclusive means response in the unintended direction; inactive means score below 0.9.

Estrogen receptor (Homo sapiens), sequence (P03372 whole entry, looked up): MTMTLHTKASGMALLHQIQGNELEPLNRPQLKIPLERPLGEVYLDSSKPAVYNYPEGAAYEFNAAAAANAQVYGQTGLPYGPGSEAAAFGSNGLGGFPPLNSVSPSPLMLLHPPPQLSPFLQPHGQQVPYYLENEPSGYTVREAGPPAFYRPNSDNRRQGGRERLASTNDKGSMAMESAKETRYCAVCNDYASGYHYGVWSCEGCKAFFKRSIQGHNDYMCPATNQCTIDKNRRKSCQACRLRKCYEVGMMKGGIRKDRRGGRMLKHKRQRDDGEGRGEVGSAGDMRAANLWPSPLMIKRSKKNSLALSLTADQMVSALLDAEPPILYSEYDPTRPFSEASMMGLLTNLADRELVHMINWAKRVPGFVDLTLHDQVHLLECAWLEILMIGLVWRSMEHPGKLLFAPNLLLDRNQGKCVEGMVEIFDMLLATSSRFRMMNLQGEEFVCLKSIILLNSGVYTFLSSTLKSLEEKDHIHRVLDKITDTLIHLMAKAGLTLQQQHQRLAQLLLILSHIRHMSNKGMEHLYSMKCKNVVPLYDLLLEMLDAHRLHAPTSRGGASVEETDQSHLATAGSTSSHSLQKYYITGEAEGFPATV
human Constitutive Androstane Receptor (CAR), NR1I3 (gene 9970), sequence (Q14994 whole entry, looked up): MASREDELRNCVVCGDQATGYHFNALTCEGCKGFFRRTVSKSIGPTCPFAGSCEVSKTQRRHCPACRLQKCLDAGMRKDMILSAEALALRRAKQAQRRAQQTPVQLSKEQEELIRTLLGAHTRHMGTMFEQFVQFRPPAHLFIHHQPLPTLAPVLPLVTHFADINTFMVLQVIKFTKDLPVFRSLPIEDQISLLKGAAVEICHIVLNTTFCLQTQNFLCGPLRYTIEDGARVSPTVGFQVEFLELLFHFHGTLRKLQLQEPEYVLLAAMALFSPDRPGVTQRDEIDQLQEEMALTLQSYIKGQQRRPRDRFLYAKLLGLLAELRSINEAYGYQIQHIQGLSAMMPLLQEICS
chimpanzee Androgen Receptor (AR), AR (gene 747460), sequence (O97775 whole entry, looked up): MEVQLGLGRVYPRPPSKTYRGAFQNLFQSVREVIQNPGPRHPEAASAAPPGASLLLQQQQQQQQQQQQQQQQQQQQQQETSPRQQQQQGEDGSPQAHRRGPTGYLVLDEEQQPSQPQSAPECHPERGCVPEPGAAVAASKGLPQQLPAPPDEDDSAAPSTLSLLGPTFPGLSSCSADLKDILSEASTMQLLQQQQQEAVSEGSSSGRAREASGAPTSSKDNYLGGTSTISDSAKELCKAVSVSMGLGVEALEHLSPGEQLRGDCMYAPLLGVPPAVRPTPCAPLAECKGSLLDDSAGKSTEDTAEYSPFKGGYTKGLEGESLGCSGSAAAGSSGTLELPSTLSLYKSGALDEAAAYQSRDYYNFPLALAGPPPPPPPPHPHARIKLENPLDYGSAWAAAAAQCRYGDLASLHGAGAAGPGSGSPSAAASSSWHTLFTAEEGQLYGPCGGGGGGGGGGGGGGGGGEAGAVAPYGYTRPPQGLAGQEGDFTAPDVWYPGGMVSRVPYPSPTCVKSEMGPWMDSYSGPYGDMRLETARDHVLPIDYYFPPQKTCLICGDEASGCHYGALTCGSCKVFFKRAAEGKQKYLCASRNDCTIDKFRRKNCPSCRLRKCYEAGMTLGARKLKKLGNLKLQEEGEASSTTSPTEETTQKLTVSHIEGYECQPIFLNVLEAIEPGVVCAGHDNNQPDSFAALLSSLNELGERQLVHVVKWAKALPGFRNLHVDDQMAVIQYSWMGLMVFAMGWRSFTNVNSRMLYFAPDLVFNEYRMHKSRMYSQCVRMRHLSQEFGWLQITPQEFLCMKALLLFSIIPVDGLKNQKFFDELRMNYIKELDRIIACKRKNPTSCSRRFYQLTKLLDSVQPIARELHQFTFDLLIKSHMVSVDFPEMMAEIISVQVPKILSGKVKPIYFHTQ

One experiment addresses human Constitutive Androstane Receptor (CAR), NR1I3 (gene 9970) (UniProt Q14994). As to the kind of experiment: NVS_NR_hCAR_Antagonist: NovaScreen (NVS) Nuclear Receptor Binding Assay for human Constitutive Androstane Receptor Antagonism (CAR) (AID 2283344). The method, boiled down: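 Cell-free TR-FRET binding read 1 h after dosing, antagonist mode; loss of signal versus DMSO baseline. Primary screen in duplicate at a single 25 uM; actives retested in concentration series.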
In the case of `Cc1oc2c(NC(=O)c3c(Cl)cccc3Cl)cccc2c1C(C)(C)O`, the concentration at half-maximal activity (AC50) was 34.6 µM (active).
For the compound `CN(C)C(=O)C1(N2CCCCC2)CCN(CC[C@@]2(c3ccc(Cl)c(Cl)c3)CN(C(=O)c3ccccc3)CCO2)CC1`, the call was inactive.
As to `CCN(CC)C(=O)c1cc(S(=O)(=O)Cc2ccccc2)c(N2CCC(c3ccccc3)CC2)cc1N(CC)CCN(C)C`, the result was inactive.
Still for that read-out and setting: the result for `Clc1cc(Cl)c2c(c1)N=C1CCCCCN1C2` reads “inactive”; that for `Cc1c2ccccc2c(C)c2c1ccc1ccccc12`, “inactive”.

For the next experiment, the target named is bovine Estrogen Receptor (ER), ESR1 (gene 407238) (UniProt P49884). Put plainly: NVS_NR_bER: NovaScreen (NVS) Nuclear Receptor Binding Assay for bovine Estrogen Receptor (ER) (AID 2283345).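 Further: actives lower the bound radioligand count which means they displace the ER ligand.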 The method, boiled down: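 Bovine uterine membranes; tritiated or iodinated radioligand; competitive displacement; 18 h; scintillation read; DMSO negative control; 25 uM duplicates, then concentration series for actives.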
bovine Estrogen Receptor (ER), ESR1 (gene 407238), sequence (P49884 whole entry, looked up): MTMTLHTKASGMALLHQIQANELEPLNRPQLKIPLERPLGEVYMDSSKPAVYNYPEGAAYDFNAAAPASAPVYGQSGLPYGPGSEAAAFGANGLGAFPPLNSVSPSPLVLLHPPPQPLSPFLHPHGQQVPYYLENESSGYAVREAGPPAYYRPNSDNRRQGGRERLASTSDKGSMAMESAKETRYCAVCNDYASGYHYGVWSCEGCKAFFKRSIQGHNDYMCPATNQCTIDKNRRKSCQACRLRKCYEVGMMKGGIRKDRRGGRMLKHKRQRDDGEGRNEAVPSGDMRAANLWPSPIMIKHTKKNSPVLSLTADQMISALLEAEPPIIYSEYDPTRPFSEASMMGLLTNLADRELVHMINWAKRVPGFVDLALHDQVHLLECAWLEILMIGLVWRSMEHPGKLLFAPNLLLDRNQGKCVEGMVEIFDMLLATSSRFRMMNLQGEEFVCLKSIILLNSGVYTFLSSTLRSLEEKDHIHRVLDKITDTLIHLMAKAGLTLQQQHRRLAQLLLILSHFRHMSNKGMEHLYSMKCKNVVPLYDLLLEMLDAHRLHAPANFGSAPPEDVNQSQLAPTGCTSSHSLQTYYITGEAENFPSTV
With `COc1cc(C(=O)NC2CCN(C)CC2)ccc1Nc1ncc2c(n1)N(C1CCCC1)CC(F)(F)C(=O)N2C`, the compound was called inactive.
For `OC12N=C(c3ccccc3)SC1Cc1cc(Cl)ccc12` (stereo not drawn), the compound was called inactive.
Take `CC[C@H](NC(=O)c1cc(F)ccc1NS(=O)(=O)c1cccc2cccnc12)c1ccccc1`: the result was inactive.
On the same count and under the same terms, with `Cc1c2ccccc2c(C)c2c1ccc1ccccc12` the entry was “inactive”; with `CN(C)c1ccc(C(=C2C=CC(=[N+](C)C)C=C2)c2ccc(N(C)C)cc2)cc1`, “inactive”; with `CCN(Cc1cccnc1)C(=O)c1cccc(Cl)c1[C@]1(C)C(=O)N(Cc2ccc(OC)cc2OC)c2ccc(Cl)cc21`, “inactive”.
As to `CCCCCCCCN(C)CCCCCCCC`, the compound was called inactive.
For the compound `CCCCCCCCOC(=O)c1cc(O)c(O)c(O)c1`, the half-maximal activity concentration (AC50) is 36.7 µM (active).

Another experiment addresses chimpanzee Androgen Receptor (AR), AR (gene 747460) (UniProt O97775). Put plainly: NVS_NR_cAR: NovaScreen (NVS) Nuclear Receptor Binding Assay for chimpanzee Androgen Receptor (AR) (AID 2283346).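 Further: radioligand displacement from AR measured by scintillation counting in a cell-free assay; a loss of bound radioligand signal versus DMSO counts as binding.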 The method, boiled down: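 Cell-free competition binding with insect-cell (Sf9/Sf21) extracted chimpanzee AR; scintillation signal from lysate at 72 h. Screened in duplicate at 25 uM, then concentration-response for actives; fitting relative to DMSO.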
`Cc1oc2c(NC(=O)c3c(Cl)cccc3Cl)cccc2c1C(C)(C)O`: the call was inactive.
On to `COc1ccc2cc(S(=O)(=O)N[C@H](CC(=O)N[C@H](Cc3ccc(CN4[C@H](C)CCC[C@@H]4C)cc3)C(=O)N(C)C(C)C)c3ccc4c(c3)OCO4)ccc2c1`, for which the AC50 was 10.8 µM (active).
As to `CN(C)C(=O)C1(N2CCCCC2)CCN(CC[C@@]2(c3ccc(Cl)c(Cl)c3)CN(C(=O)c3ccccc3)CCO2)CC1`, the AC50 is 13.9 µM (active).
The same measure, in the same setting: the result for `CCN(CC)C(=O)c1cc(S(=O)(=O)Cc2ccccc2)c(N2CCC(c3ccccc3)CC2)cc1N(CC)CCN(C)C` reads 12.6 µM (active); that for `NCc1cccc(C2CCN(C(=O)c3ccc(C#Cc4ccccc4F)o3)CC2)c1`, 32.6 µM (active).
With `OC12N=C(c3ccccc3)SC1Cc1cc(Cl)ccc12` (stereo not drawn), the call was inactive.
On the same count and under the same terms, the result for `Cc1c2ccccc2c(C)c2c1ccc1ccccc12` reads “inactive”.
Take `CC/C(=C(/CC)c1ccc(O)cc1)c1ccc(O)cc1`: the AC50 is 12.6 µM (active) and the call was inactive.
Turning to `CN(C)c1ccc(C(=C2C=CC(=[N+](C)C)C=C2)c2ccc(N(C)C)cc2)cc1`, the AC50 is 17.7 µM (active).
The same measure, in the same setting: with `CCN(Cc1cccnc1)C(=O)c1cccc(Cl)c1[C@]1(C)C(=O)N(Cc2ccc(OC)cc2OC)c2ccc(Cl)cc21` the figure was 18.3 µM (active).
Turning to `CCCCOC(=O)c1ccc(O)cc1`, the compound was classed as inactive.
`CCOC(=O)O[C@H](C)OC(=O)c1ccc2c(c1)cc(C(=O)NC1CCN(C(C)C)CC1)n2Cc1cc(-c2ccc(Cl)s2)on1`: the AC50 was 17.8 µM (active).
With `O=c1c(-c2ccc(O)cc2)coc2cc(O)cc(O)c12`, the call was inactive.

Another experiment deals with Estrogen receptor (Homo sapiens) (UniProt P03372). Put plainly: NVS_NR_hER: NovaScreen (NVS) Nuclear Receptor Binding Assay for human Estrogen Receptor (ER) (AID 2283348). The method in brief:
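Scintillation signal from bound radioligand was measured 18 hours after chemical addition to cell-free MCF7 protein extracts, with DMSO as baseline. Activity was scored as signal loss; compounds ran first at 25 uM in duplicate.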
In the case of `Cc1oc2c(NC(=O)c3c(Cl)cccc3Cl)cccc2c1C(C)(C)O`, the AC50 was 13.6 µM (active).
As for `CC(C)(O)c1ccc(CNC(=O)c2cccnc2Oc2ccc3nonc3c2)cc1`, the compound was called inactive.
For the compound `Cc1cc(F)ccc1-c1cc(N2CC[C@@H](O)[C@H]2CO)ncc1N(C)C(=O)C(C)(C)c1cc(C(F)(F)F)cc(C(F)(F)F)c1`, the compound was called inactive.
Still for that read-out and setting: the result for `CN(C)C(=O)C1(N2CCCCC2)CCN(CC[C@@]2(c3ccc(Cl)c(Cl)c3)CN(C(=O)c3ccccc3)CCO2)CC1` reads “inactive”.
Still for that read-out and setting: with `NC(=O)c1nc(-c2cccc(-c3cc(F)ccc3OCC(F)(F)C(F)(F)F)c2)n[nH]1` the entry was “inactive”.
For `CN(C[C@@H](CC[N+]12CCC(C3CCCCC3)(CC1)CC2)c1ccc(Cl)c(Cl)c1)C(=O)c1cc(C(F)(F)F)cc(C(F)(F)F)c1`, the AC50 is 33 µM (active).
On to `NCc1cccc(C2CCN(C(=O)c3ccc(C#Cc4ccccc4F)o3)CC2)c1`, for which the compound was called inactive.
The same measure, in the same setting: the result for `CC[C@H](NC(=O)c1cc(F)ccc1NS(=O)(=O)c1cccc2cccnc12)c1ccccc1` reads “inactive”.
For `Cc1c2ccccc2c(C)c2c1ccc1ccccc12`, the compound was classed as inactive.
`CN(C)c1ccc(C(=C2C=CC(=[N+](C)C)C=C2)c2ccc(N(C)C)cc2)cc1`: the compound was called inactive.
For the compound `CCN(Cc1cccnc1)C(=O)c1cccc(Cl)c1[C@]1(C)C(=O)N(Cc2ccc(OC)cc2OC)c2ccc(Cl)cc21`, the AC50 is 7.99 µM (active).
Regarding `CCCCCCCCN(C)CCCCCCCC`, the compound was called inactive.
Still for that read-out and setting: the result for `CCOC(=O)O[C@H](C)OC(=O)c1ccc2c(c1)cc(C(=O)NC1CCN(C(C)C)CC1)n2Cc1cc(-c2ccc(Cl)s2)on1` reads “inactive”; that for `CCCCCCCCOC(=O)c1cc(O)c(O)c(O)c1`, “inactive”.

Another experiment shares this target. Put plainly: OT_ER_ERaERa_1440: Odyssey Thera (OT) 24-hour HEK293T Protein-Complementation Assay for Estrogen Receptor-alpha/-alpha Homodimer (AID 2283349).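 Further: hits raise fluorescence above DMSO for agonists and antagonists alike.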 The method, boiled down:
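Protein-fragment complementation between two human ERα ligand-binding domains (aa 310-547) in stably transfected HEK293T cells was monitored after 24 h treatment, using fluorescence intensity relative to vehicle controls.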
As for `Cc1oc2c(NC(=O)c3c(Cl)cccc3Cl)cccc2c1C(C)(C)O`, the compound was called inactive.
Still for that read-out and setting: the result for `CC(C)(O)c1ccc(CNC(=O)c2cccnc2Oc2ccc3nonc3c2)cc1` reads “inactive”; that for `COc1ccc2cc(S(=O)(=O)N[C@H](CC(=O)N[C@H](Cc3ccc(CN4[C@H](C)CCC[C@@H]4C)cc3)C(=O)N(C)C(C)C)c3ccc4c(c3)OCO4)ccc2c1`, “inactive”; that for `CCCC(=O)OCCC(C)C`, “inactive”.
On the same count and under the same terms, the result for `Cc1cc(F)ccc1-c1cc(N2CC[C@@H](O)[C@H]2CO)ncc1N(C)C(=O)C(C)(C)c1cc(C(F)(F)F)cc(C(F)(F)F)c1` reads “inactive”; that for `CN(C)C(=O)C1(N2CCCCC2)CCN(CC[C@@]2(c3ccc(Cl)c(Cl)c3)CN(C(=O)c3ccccc3)CCO2)CC1`, “inactive”.
In the case of `COc1cc(C(=O)NC2CCN(C)CC2)ccc1Nc1ncc2c(n1)N(C1CCCC1)CC(F)(F)C(=O)N2C`, the AC50 was 2.24 µM (active).
For the compound `NC(=O)c1nc(-c2cccc(-c3cc(F)ccc3OCC(F)(F)C(F)(F)F)c2)n[nH]1`, the call was inactive.
For `Cc1ccc2oc(CN(Cc3ccccc3)C(=O)Nc3c(F)cc(F)cc3F)c(-c3ccc(Cl)cc3)c2c1`, the result was inactive.
Still for that read-out and setting: the result for `CCN(CC)C(=O)c1cc(S(=O)(=O)Cc2ccccc2)c(N2CCC(c3ccccc3)CC2)cc1N(CC)CCN(C)C` reads “inactive”; that for `Clc1cc(Cl)c2c(c1)N=C1CCCCCN1C2`, “inactive”; that for `CN(C[C@@H](CC[N+]12CCC(C3CCCCC3)(CC1)CC2)c1ccc(Cl)c(Cl)c1)C(=O)c1cc(C(F)(F)F)cc(C(F)(F)F)c1`, “inactive”.
The same measure, in the same setting: the result for `NCc1cccc(C2CCN(C(=O)c3ccc(C#Cc4ccccc4F)o3)CC2)c1` reads “inactive”; that for `OC12N=C(c3ccccc3)SC1Cc1cc(Cl)ccc12` (stereo not drawn), “inactive”.
Take `CC[C@H](NC(=O)c1cc(F)ccc1NS(=O)(=O)c1cccc2cccnc12)c1ccccc1`: the compound was classed as inactive.
On the same count and under the same terms, the result for `CC[C@@H]1C[C@H](N(Cc2cc(C(F)(F)F)cc(C(F)(F)F)c2)C(C)=O)c2cc(C(F)(F)F)ccc2N1C(=O)OC(C)C` reads “inactive”; that for `Cc1c2ccccc2c(C)c2c1ccc1ccccc12`, “inactive”; that for `CN(C)c1ccc(C(=C2C=CC(=[N+](C)C)C=C2)c2ccc(N(C)C)cc2)cc1`, “inactive”.
Take `O=c1[nH]sc2ccccc12`: the compound was classed as inactive.
On the same count and under the same terms, the result for `O=C(O)Cn1c(=O)n(Cc2ccc(Br)cc2F)c(=O)c2ccc(Cl)cc21` reads “inactive”; that for `O=C1c2ccccc2C(=O)N1CCc1noc(-c2ccc(CN3CCCCCC3)s2)n1`, “inactive”; that for `CCN(Cc1cccnc1)C(=O)c1cccc(Cl)c1[C@]1(C)C(=O)N(Cc2ccc(OC)cc2OC)c2ccc(Cl)cc21`, “inactive”.
In the case of `CCCCCCCCN(C)CCCCCCCC`, the compound was called inactive.
For `COc1cccc([C@H](O)C2CCN(CCc3ccc(F)cc3)CC2)c1OC`, the compound was called inactive.
Consider `CCOC(=O)O[C@H](C)OC(=O)c1ccc2c(c1)cc(C(=O)NC1CCN(C(C)C)CC1)n2Cc1cc(-c2ccc(Cl)s2)on1`, for which the result was inactive.
Consider `CCCCCCCCOC(=O)c1cc(O)c(O)c(O)c1`, for which the AC50 is 14.4 µM (active).
Take `Cc1occc1C(=O)Nc1ccc(C(=O)N2CCC(F)(F)/C(=C\C(=O)N3CCC(N4CCCCC4)CC3)c3ccccc32)cc1`: the outcome was inactive.

The record behind these values is PubChem BioAssay (EPA / NIEHS).
